IL1B secr inh = inflammasome signaling inhibition, IL-1 beta readout; activity change, % at 57.5 µM; THP-1 LPS/ATP IL-1B secretion, AlphaLISA, 16 h; active compounds read low; hit rate 4.7% among 360,000; in the data active = activity change below about -50%; inconclusive = mostly about -30% to -49%; note: % is set by controls: 0 for no effect and ±100 for the full control effect
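THP-1 cells pretreated 1 hr with compounds (up to 57.5 uM final), then stimulated with LPS (250 ng/mL final) plus ATP (1.25 mM final); secreted IL-1B measured by AlphaLISA after 16 hr, decreased signal indicating inhibition.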
TDP1 cell noCPT = qHTS for Inhibitors of human tyrosyl-DNA phosphodiesterase 1 (TDP1): qHTS in cells in absence of CPT | DT40 Tdp1-/- hTDP1 cells, no CPT, ATP luminescence, 48 h | Potency, µM (highest dose often 46.2 µM), without a hit: at the highest dose activity change, negative = growth inhibition, hits mostly inhibitors | hit rate 15% among 420,000; note: potency is the fitted concentration of half-maximal effect; % is set by controls: 0 for no effect and ±100 for the full control effect; nearly all actives have a fitted effect of over 55% in size
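A cellular qHTS used chicken DT40 cells lacking endogenous Tdp1 but carrying stably transfected human TDP1. Compounds were applied without camptothecin, and cell growth kinetics were judged by ATP-dependent luminescence after ≥48 hr.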
HepG2 viability = HepG2 cytotoxicity, counter-screen for TGF-b inhibitors | HepG2 CAGA-GFP viability, ATP luminescence, 18 h | Potency, µM (series often up to 46.1 µM), inactives show at the highest dose activity change, negative = cytotoxicity, hits mostly cytotoxic | hit rate 0.76% among 410,000 | AID 588856; note: potency is the fitted concentration of half-maximal effect
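HepG2 CAGA-GFP cells (1000/well, DMEM with 1% FBS) received compound, then TGF-beta at 500 pg/mL final, and were incubated 18 hours at 37 degrees C. Viability was read by CellTiter-Glo luminescence. Media-only wells were set as complete cell-killing and DMSO as no toxicity.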
DT40 TDP1 CPT = DT40-hTDP1 cell growth loss with CPT. hit rate 12% among 420,000. Potency, µM (titrated, usually from 46.2 µM), for the others: at the highest dose activity change, negative = growth inhibition, most hits filed as inhibitors. chicken DT40 Tdp1-/-;hTDP1 cells + 20 nM CPT, ATP luminescence, 48 h; note: potency is the fitted concentration of half-maximal effect; % is set by controls: 0 for no effect and ±100 for the full control effect; nearly all actives have a fitted effect of over 55% in size
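Chicken DT40 Tdp1-/- cells stably complemented with human TDP1 were seeded at 400 cells/well in medium containing 20 nM camptothecin, exposed to pin-transferred compounds, and grown at 37 °C for at least 48 hr. Viability was read as ATP luminescence.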
TGFb inhibitor = blocks TGF-b signaling; HepG2 CAGA-GFP TGF-b/SMAD3 reporter, GFP fluorescence, 18 h; TGF-beta stimulated, 500 pg/mL final; Potency, µM (highest dose often 46.1 µM), for inactives: at the top dose activity, negative = inhibition, usual class: inhibitors; hit rate 1.2% among 410,000; note: potency is the fitted concentration of half-maximal effect; % is set by controls: 0 for no effect and ±100 for the full control effect; nearly all actives have a fitted effect of over 65% in size
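Inhibition was scored as loss of TGF-beta-induced (500 pg/mL final, 18 hours, 37 degrees C) GFP in HEPG2 cells carrying a CAGA-GFP reporter, in DMEM with 1% FBS. Well GFP was summed per cell; Activity was normalised to unstimulated and stimulated DMSO wells, then concentration-response fitting.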
TDP1 block = blocks human tyrosyl-DNA phosphodiesterase 1. Potency, µM (titrated, usually from 130 µM), for the others: at the highest dose activity change, negative = inhibition, actives largely listed as inhibitors. hit rate 0.28% among 350,000. Q9NUW8. recombinant TDP1, AlphaScreen DNA substrate cleavage; note: potency is the fitted concentration of half-maximal effect; % is set by controls: 0 for no effect and ±100 for the full control effect; nearly all actives have a fitted effect of over 40% in size
Target sequence (Q9NUW8 whole entry, looked up): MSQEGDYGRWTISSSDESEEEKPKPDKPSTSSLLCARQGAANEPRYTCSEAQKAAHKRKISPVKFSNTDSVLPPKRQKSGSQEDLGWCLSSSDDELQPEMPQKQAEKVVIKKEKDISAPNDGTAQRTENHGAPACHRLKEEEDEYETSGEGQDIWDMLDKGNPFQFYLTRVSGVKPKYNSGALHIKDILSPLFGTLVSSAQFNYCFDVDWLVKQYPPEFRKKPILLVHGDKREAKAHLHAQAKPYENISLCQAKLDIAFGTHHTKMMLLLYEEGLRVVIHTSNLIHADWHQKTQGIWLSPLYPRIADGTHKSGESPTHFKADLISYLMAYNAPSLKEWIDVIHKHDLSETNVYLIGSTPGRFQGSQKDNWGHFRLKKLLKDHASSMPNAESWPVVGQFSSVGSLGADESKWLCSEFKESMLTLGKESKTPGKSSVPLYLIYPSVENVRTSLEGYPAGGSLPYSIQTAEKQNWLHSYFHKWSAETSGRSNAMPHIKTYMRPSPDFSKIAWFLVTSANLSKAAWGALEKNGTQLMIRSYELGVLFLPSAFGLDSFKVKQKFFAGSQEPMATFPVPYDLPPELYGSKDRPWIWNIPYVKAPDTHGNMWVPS
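Signal: AlphaScreen proximity between streptavidin donor and anti-FITC acceptor beads on intact substrate. Reaction: Tdp1 1 nM, substrate 15 nM final, 5 min RT after 15 min compound preincubation.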
Active calls of the source: *; ? = inconclusive; . = no result shown; ! = a repeat was not active; [ ] = remark or other dose. Rows were chosen to be rich in hits. Some 19% of all compounds tested hit in one or more screens of this group. Unless noted, calls come from the whole dose curve; as a rule, active = well fitted curve in the direction sought with a large enough effect; inconclusive = small, poorly fitted or top-dose-only effect, or another doubt; inactive = no such curve, though single readings can be large; an effect the other way counts as inactive or inconclusive.

SMILES | IL1B secr inh | TDP1 cell noCPT | HepG2 viability | DT40 TDP1 CPT | TGFb inhibitor | TDP1 block
NC(=O)Cn1c(=O)n(-c2ccc(F)c(Cl)c2)c(=O)c2sc3ccccc3c21 | . | ? | -6% | -15% | -25% | 4%
O=C(CSc1nc(-c2ccco2)cc(C(F)(F)F)n1)Nc1ccc2c(c1)CCC2 | 12 | ? | -31% | ? | -6% | 5%
Cn1c(=O)c2[nH]c(CCCCCCCc3nc4ccccc4[nH]3)nc2n(C)c1=O | -19 | 13µM* | -28% | 23µM* | -27% | .
CC(C)CN1C(=O)c2ccc(NC(=O)c3cccs3)cc2C1=O | -52* | 18µM* | -29% | ? | -14% | 6%
COc1cccc(NS(=O)(=O)c2ccc3[nH]cc(C(=O)NCCc4ccccc4)c(=O)c3c2)c1 | . | ? | -25% | ? | -1% | -12%
COc1ccc(Br)cc1/C=N/n1nnnc1N | ? | 5% | -2% | -4% | 17% | .
Cc1[nH]c2ccc(-c3n[nH]c(=S)n3-c3ccccc3)cc2c1C | 2 | ? | 5% | -14% | -4% | 5%
CCCc1nc2ccc(Br)cn2c1Cc1ccccc1OC | 2 | 0.82µM* | -49% | 1.5µM* | 16µM* | .
O=C(c1ccccc1)C(I)(I)N1CCOCC1 | . | ? | -6% | -25% | 11% | .
CCn1c(CC(=O)Nc2ccccc2F)nnc1SCC(=O)Nc1nncs1 | 10 | 5% | -5% | 9% | 8% | 11%
Clc1cc(Sc2ccc(Br)cc2)nnc1-c1ccccc1 | -19 | 29µM* | -4% | ? | 1% | 1%
COc1cc(C(=O)Nc2cccc3cccnc23)cc(OC)c1OC | -20 | 26µM* | 5% | ? | -1% | 4%
OCCC#Cc1c(-c2ccsc2)sc2ccccc12 | 3 | -26% | -8% | -14% | -13% | .
Cc1ccc(Cl)cc1N1CCN(c2cccc[n+]2C)CC1 | -11 | 26µM* | -5% | ? | 1% | 11%
COc1cc(NC(=O)c2nc3cc(C)c(C)cc3n(C)c2=O)cc(OC)c1OC | . | 6% | 7% | 12% | -19% | 2%
Cc1ccc(-c2[nH]c(-c3ccc(C(=O)O)cc3)nc2-c2ccccc2)cc1 | 48 | -18% | -23% | -11% | -24% | 6%
COC(=O)c1c(C)n(-c2ccc(OC)cc2)c2ccc(O)cc12 | -10 | 13µM* | -18% | 12µM* | -2% | -3%
Cc1cc(C(=O)COC(=O)c2ccc(Cl)c(S(N)(=O)=O)c2)c(C)n1C1CC1 | 7 | ? | -10% | ? | 0% | 0%
N#Cc1c(N(CC(=O)O)CC(=O)O)sc(C(=O)O)c1CC(=O)O | . | -22% | . | -4% | . | .
CS(=O)(=O)c1ccc(-c2sc3ccccc3c2C#CCCO)cc1 | -18 | ? | -33% | 16µM* | 11µM* | 0%
Clc1ccc(-c2noc3ncnc(NC4CCCCC4)c23)cc1 | . | -19% | -16% | 3% | ? | -1%
O=C(Nc1ccc2c(c1)OCO2)C1CCCN(S(=O)(=O)c2cccs2)C1 (centres undefined) | -10 | ? | -48% | 16µM* | -6% | 2%
CC1C(O)=C(c2ccccc2)P(=O)(Cc2ccccc2)C1C (centres undefined) | 29 | -5% | . | 2% | . | .
Cc1cccc(-c2cc3nc(C)cc(N4CC(C)CC(C)C4)n3n2)c1 (centres undefined) | 39 | 16µM* | 0% | 16µM* | 9% | 7%
O=C(c1cccc(F)c1)N1CCC2(CC1)CCN(C(c1ccccc1)c1ccccc1)CC2 | . | 23µM* | . | 15µM* | . | .
SMILES | IL1B secr inh | TDP1 cell noCPT | HepG2 viability | DT40 TDP1 CPT | TGFb inhibitor | TDP1 block
O=C(Nc1cc(Sc2nc3ccccc3s2)cc([N+](=O)[O-])c1)c1ccccc1 | 19 | 16µM* | -2% | ? | ? | 3%
CCOc1ccccc1NC(=O)c1c(NCc2sccc2C)sc2c1CCCCC2 | . | 15µM* | -35% | 8.2µM* | ? | 6%
CC(C)C[C@@H](CC(=O)N[C@@H](CCCN)CC(=O)N[C@@H]1CCNC[C@H]1C(=O)N[C@H](CC(=O)N[C@@H](CCC(=O)O)CC(=O)O)CC(C)C)NC(=O)[C@@H]1CNCC[C@H]1N | . | . | . | . | . | 5%
Nc1c(C(=O)N/N=C/c2cccnc2)oc2nc(-c3ccccc3)cc(-c3ccco3)c12 | . | 15µM* | -36% | ? | 33% | .
O=C(c1ccc(OC2CCN(CCCc3ccccc3)CC2)cc1)N1CCCC1 | -25 | -7% | -18% | -29% | -9% | .
COc1cc(Cc2cc(OC)c(O)c(OC)c2)cc(OC)c1O | -1 | 21µM* | 2% | 16µM* | -2% | .
O=C(COCc1cc(-c2cccs2)on1)NCc1ccccc1Cl | . | -26% | -24% | -19% | -19% | -5%
O=C(/C=C/c1ccc([N+](=O)[O-])cc1)Nc1ncc([N+](=O)[O-])s1 | -78* | 8.2µM* | -27% | 5.8µM* | 13µM* | 2%
CCOC(=O)N1CCC(NC(=O)c2oc3c(C)c(C)ccc3c2C)CC1 | -15 | ? | -43% | 21µM* | ? | .
Oc1ccccc1-c1nc(/C=C/c2ccccc2)nn1-c1ccccc1 | ? | ? | -24% | -27% | 1% | 2%
Nc1nc(Cl)cc(N2CCC(c3cc(-c4ccc(Cl)cc4)n[nH]3)CC2)n1 | -6 | 2.8µM* | 11µM* | 3.5µM* | 11µM* | 3%
CNC(=O)c1c(NC(=O)c2ccc(S(=O)(=O)N3CCCCC3)cc2)sc2c1CCC2 | . | ? | -13% | ? | -2% | 4%
N#Cc1cccc(NC(=O)N2CCC3(CC2)CCN(C(=O)c2ccco2)CC3)c1 | . | ? | . | -16% | . | .
O=C(CSc1nnc(-c2ccccc2F)o1)Nc1ccc(N2CCOCC2)cc1 | 6 | 2% | -5% | -2% | -9% | 1%
Cc1cc(C)c2c(c1)SC1=NC(c3ccccc3)(C(F)(F)F)NC(=O)N12 (centres undefined) | -56* | ? | -12% | ? | 22% | 5%
